# In PubChem BioAssay:
# Activity calls are given as the source filed them.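 Rule for the calls, unless noted: active = inhibition above 20% together with a positive visual image hit; inconclusive = visual image hit but inhibition not above 20%; inactive = no visual image hit.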
# What was measured:
# [1] = inhibitors of TNFa-induced NFkB p65 translocation, primary screen, imaging, HUVEC, MLSMR starter and 10KST1 sets (AID 438); settings: HUVEC TNFa-induced p65 nuclear translocation; cell count: measured here: nuclei count (cytotoxicity indicator), at 2.08 µM; inhibition: at 2 µM, stronger effect = higher value, 0% TNFa-plus-vehicle, 100% no-TNFa wells;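 note: compound added about 3h40 before a 20 min TNFalpha stimulation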;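 for inhibition: signal is the nuclear over cytoplasmic p65 intensity ratio per well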
# [2] = reduction of polyQ htt aggregates in cells – imaging, exon1htt(103Q)mCFP cells, high-content imaging, primary screen (AID 483;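 active = visual image review flags a hit and inhibition of aggregation exceeds 20%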;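 note: compound exposure lasted 3 days before fixation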;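 for nuclei count: percent of the per-plate median nuclei count of sample wells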); settings: exon1htt(103Q)mCFP cell line, aggregate imaging, at 2 µM; inhibition of aggregation: stronger effect = higher value; nuclei count: measured here: cell count, toxicity
# [3] = endothelial E-selectin expression blockers – imaging, HUVEC, immunofluorescence, MLSMR starter and 10KST1 sets, primary screen (AID 487;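 active = visually confirmed hit in the image check and inhibition above 20%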;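 for inhibition: signal is fraction of cell area covered by stained E-selectin grains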;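 for nuclei count: 100% = median nuclei count of all wells on the same plate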); settings: HUVEC TNFalpha-induced E-selectin immunofluorescence imaging, at 2 µM; inhibition: stronger effect = higher value; nuclei count: measured here: cell number, toxicity
# [4] = target: Voltage-gated potassium channel subunit beta-2 (Rattus norvegicus) (UniProt P62483); experiment: inhibitors of rat Kvbeta2 reductase activity – biochemical, NADPH fluorescence, primary screen (AID 622;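 active = fluorescence slope higher than the sample average by over 3 SD, cut at about -0.22 in these data, passing the limit was not always enough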;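 note: slope of raw intensity against log time taken from 70 to 1610 s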); settings: recombinant KvBeta, 4-cyanobenzaldehyde reduction, at 10 µM, stronger effect = higher value
# Sequence of Voltage-gated potassium channel subunit beta-2 (Rattus norvegicus) (P62483 whole entry, looked up): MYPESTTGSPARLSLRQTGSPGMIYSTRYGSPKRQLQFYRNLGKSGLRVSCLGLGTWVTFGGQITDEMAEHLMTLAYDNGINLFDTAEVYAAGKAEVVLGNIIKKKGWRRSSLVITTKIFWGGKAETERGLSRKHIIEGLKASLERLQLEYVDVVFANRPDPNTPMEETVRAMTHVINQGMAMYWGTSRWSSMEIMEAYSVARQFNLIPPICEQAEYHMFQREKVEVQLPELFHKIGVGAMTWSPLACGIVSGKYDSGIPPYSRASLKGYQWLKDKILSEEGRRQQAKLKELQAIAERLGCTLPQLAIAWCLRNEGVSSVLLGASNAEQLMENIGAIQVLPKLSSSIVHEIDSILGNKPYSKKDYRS
# [5] = target: Voltage-gated potassium channel subunit beta-2 (Rattus norvegicus) (UniProt P62483); experiment: enhancers of rat Kvbeta2 NADPH turnover – biochemical, NADPH fluorescence, primary screen (AID 623;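 active = NADPH fluorescence slope more negative than the mean of all samples by about 3 SD, 99.7% confidence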;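 note: fluorescence intensity change per second fitted from 20 to 320 s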); settings: Recombinant KvBeta, NADPH fluorescence decrease slope, 10 min; at 10 µM; stronger effect = lower value
# [6] = target: Alpha-2C adrenergic receptor (Homo sapiens) (UniProt P18825); experiment: compounds altering alpha2C-coupled GIRK flux – cell-based, HEK293 alpha2C/GIRK1/2, thallium flux, primary screen (AID 624;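 active = fluorescence slope after compound addition differing from the mean of all screened samples at 99.7% confidence, in either direction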;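 note: slope of fluorescence ratio to pre-addition baseline per second over 15 to 24 s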); settings: thallium flux BTC fluorescence, at 10 µM, actives lie on both sides
# Sequence of Alpha-2C adrenergic receptor (Homo sapiens) (P18825 whole entry, looked up): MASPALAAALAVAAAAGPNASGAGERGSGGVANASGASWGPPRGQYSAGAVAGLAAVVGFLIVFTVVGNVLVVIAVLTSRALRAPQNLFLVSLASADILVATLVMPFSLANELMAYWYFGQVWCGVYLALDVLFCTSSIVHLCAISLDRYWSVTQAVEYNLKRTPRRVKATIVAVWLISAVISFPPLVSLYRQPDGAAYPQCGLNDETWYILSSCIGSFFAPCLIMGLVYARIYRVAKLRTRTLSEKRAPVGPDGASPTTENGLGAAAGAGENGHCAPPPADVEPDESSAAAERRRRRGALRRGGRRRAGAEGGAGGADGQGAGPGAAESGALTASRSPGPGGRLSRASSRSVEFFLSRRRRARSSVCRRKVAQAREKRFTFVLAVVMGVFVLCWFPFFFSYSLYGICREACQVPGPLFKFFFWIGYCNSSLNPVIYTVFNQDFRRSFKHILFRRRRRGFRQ
# [7] = blockers of RIG-like receptor reporter activation – cell-based, Sendai virus stimulus, luciferase, 10K MLSCN set, TLR/RLR signaling modifier project, primary screen (AID 602276;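 active = inhibition at or above 50% at 10 µM; inactive = inhibition below 50%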;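 note: firefly luciferase from ISG56 promoter only with Renilla not read in this screen; 0% = Sendai virus plus DMSO and 100% = medium plus DMSO without virus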); settings: HEK293 RL24 IRF3 luciferase reporter, at 10 µM, stronger effect = higher value
# [8] = TLR3 IRF3 reporter activation blockers – cell-based, poly I:C stimulus, luciferase, 10K MLSCN set, primary screen (AID 602277;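 active = inhibition of the reporter signal at or above 50%; inactive = inhibition below 50%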); settings: HEK293-TLR3 RL24 IRF3 luciferase reporter, at 10 µM, stronger effect = higher value
Structure (SMILES),cell count [1],inhibition [1],inhibition of aggregation [2],nuclei count [2] [%],inhibition [3],nuclei count [3] [%],fluorescence slope [4],NADPH fluorescence slope [5],slope [6],inhibition [7],inhibition [8]
Cc1cccc(CC2CC(=O)N(c3ccccc3)C2=O)c1 (configuration not stated),203,-2.9% (inactive),-15.1% (inactive),84.5,11.6% (inactive),102,-0.554 (inactive),-2.2e-05 (inactive),0.00674 (inactive),-16.2% (inactive),-11.2% (inactive)
CCOC(=O)c1cnc(SC2CC(=O)N(c3ccc(OC)c(OC)c3)C2=O)nc1N (configuration not stated),811,-3.6% (inactive),-0.6% (inactive),95.4,-110% (inactive),135,-0.531 (inactive),1.4e-05 (inactive),0.00718 (inactive),-6.56% (inactive),-2.72% (inactive)
O=C(c1ccco1)N1CCN(S(=O)(=O)c2ccc3c(c2)CCN3C(=O)C2CCC2)CC1,600,1.2% (inactive),22.2% (inactive),97,-53.2% (inactive),115,-0.425 (inactive),-3.6e-06 (inactive),0.00394 (inactive),-18.7% (inactive),-87.3% (inactive)
COc1ccc(CCNC(=O)CSCc2n[nH]c(=O)[nH]2)cc1OC,330,1.6% (inactive),-15.4% (inactive),99.5,-97.5% (inactive),131,-0.476 (inactive),-3.9e-05 (inactive),0.00502 (inactive),19.2% (inactive),24.3% (inactive)
C/C(=N\O)C(C)/[N+]([O-])=C/c1nc(C)c(C)n1O (configuration not stated),611,0.2% (inactive),12% (inactive),106,5.3% (inactive),98.3,-0.492 (inactive),-7.2e-05 (inactive),0.00463 (inactive),15.5% (inactive),20.8% (inactive)
CC(C)C(=O)Nc1ccc(C(=O)NCc2cccnc2)cc1,393,9.4% (inactive),10% (inactive),102,-115% (inactive),109,-0.598 (inactive),1.1e-05 (inactive),0.00588 (inactive),-10.7% (inactive),-31.6% (inactive)
CC(C)C(c1nnnn1CC1CCCO1)N1CCN(Cc2ccc3c(c2)OCO3)CC1 (configuration not stated),357,4.8% (inactive),-10.8% (inactive),113,-55.1% (inactive),110,-0.521 (inactive),-5.8e-05 (inactive),0.00548 (inactive),9.72% (inactive),12.5% (inactive)
Cn1cc(Cl)c(C(=O)NC2CCCC2)n1,452,-8.5% (inactive),26.8% (inactive),64.4,-25.2% (inactive),104,-0.594 (inactive),-3.1e-05 (inactive),0.00694 (inactive),-2.09% (inactive),4.05% (inactive)
c1ccc(Nc2ccccc2Nc2ccccn2)nc1,306,4.4% (inactive),21.6% (inactive),88.1,8.5% (inactive),90.5,-0.379 (inactive),-5.3e-06 (inactive),0.00758 (inactive),13% (inactive),25% (inactive)
CCOc1ccccc1OCC(=O)NCc1ccco1,375,-3.4% (inactive),2.9% (inactive),101,-16.4% (inactive),92,-0.409 (inactive),-4.3e-05 (inactive),0.00437 (inactive),11.5% (inactive),9.81% (inactive)
CC1(C)COCN1S(=O)(=O)c1ccc(C(=O)Nc2nnc(-c3ccc(Cl)s3)o2)cc1,440,10.8% (inactive),-2.8% (inactive),98.3,-26.4% (inactive),93.8,-0.545 (inactive),1.8e-05 (inactive),0.00616 (inactive),49.1% (inactive),36.9% (inactive)
Cc1ccc(S(=O)(=O)N2C(=O)CCC2C(=O)Nc2ccc3c(c2)OCCO3)cc1 (configuration not stated),430,3.8% (inactive),-9.4% (inactive),101,-32.2% (inactive),102,-0.446 (inactive),-2.2e-05 (inactive),0.00315 (inactive),10.3% (inactive),27.4% (inactive)
N#Cc1ccc(COC(=O)Cn2nnc(-c3ccccc3)n2)cc1,503,-15.2% (inactive),-8.3% (inactive),98.8,-124% (inactive),121,-0.614 (inactive),-1.6e-05 (inactive),0.00648 (inactive),9.56% (inactive),19.4% (inactive)
Cc1nnc(SCc2cc(=O)[nH]c(N3CCCCC3)n2)s1,639,5% (inactive),0.6% (inactive),96.3,14.7% (inactive),107,-0.592 (inactive),-3.2e-05 (inactive),0.00759 (inactive),13.1% (inactive),19.7% (inactive)
CCOC(=O)/C=C1\SCC(=O)N1Cc1ccc(Br)cc1,562,-4.8% (inactive),-14.9% (inactive),96,-49.7% (inactive),116,-0.462 (inactive),-0.000366 (inactive),0.00633 (inactive),10.8% (inactive),20% (inactive)
CCC(=O)N(CCCN(C)C)c1nc(-c2cc(OC)ccc2OC)cs1,392,7.8% (inactive),-4.4% (inactive),106,-14.7% (inactive),116,-0.623 (inactive),-6.2e-05 (inactive),0.00293 (inactive),19.4% (inactive),27% (inactive)
COc1ccc(C(=O)Nc2ccc(S(=O)(=O)NC(C)=O)cc2)cc1,568,2.4% (inactive),21.1% (inactive),92.1,9.3% (inactive),107,-0.494 (inactive),-2.4e-05 (inactive),0.00509 (inactive),10.3% (inactive),6.87% (inactive)
CCOc1ccc(-n2cc(C(=O)N3CCN(C)CC3)c3cc(OC)c(OC)cc3c2=O)cc1,393,8.8% (inactive),0.2% (inactive),99.4,-54.1% (inactive),121,-0.524 (inactive),1.6e-05 (inactive),0.007 (inactive),-29.8% (inactive),-2.36% (inactive)
COc1ccc(CCNC(=O)C2CCN(C(=O)N(C)C)CC2)cc1OC,618,0.9% (inactive),3.5% (inactive),44.3,-74.3% (inactive),106,-0.386 (inactive),-1.9e-05 (inactive),0.00486 (inactive),6.71% (inactive),-1.45% (inactive)
COc1ccccc1NC(=O)c1oc2ccccc2c1NC(=O)c1cc(OC)c(OC)c(OC)c1,582,-7.6% (inactive),-17.1% (inactive),85.7,25.8% (inactive),60.4,-0.36 (inactive),-9.5e-06 (inactive),0.00886 (inactive),36% (inactive),65.9% (active)
COCCOC(=O)c1[nH]c2c(c1C)C(=O)CC(c1ccc(N(C)C)cc1)C2 (configuration not stated),342,-4.6% (inactive),-19% (inactive),105,21.3% (inactive),83.3,-0.534 (inactive),1.4e-05 (inactive),0.00456 (inactive),-15.6% (inactive),-26.9% (inactive)
CCOC(=O)N1CCC(NC(=O)CCN2C(=O)COc3ccccc32)CC1,322,-2.6% (inactive),11.5% (inactive),106,-22.4% (inactive),127,-0.27 (inactive),1.7e-05 (inactive),0.00554 (inactive),17% (inactive),17.2% (inactive)
O=C1CCCC2=C1C(c1cccs1)n1nc(SCc3ccccc3F)nc1N2 (configuration not stated),694,8.6% (inactive),16.5% (inactive),109,-30.7% (inactive),79.7,-0.505 (inactive),3.2e-05 (inactive),0.00593 (inactive),-24.2% (inactive),-0.597% (inactive)
CCOC(=O)CSc1nc2cccnc2n1-c1ccc(F)cc1,328,-0.2% (inactive),-28% (inactive),110,-26.8% (inactive),111,-0.444 (inactive),-1.6e-05 (inactive),0.0064 (inactive),-4.88% (inactive),2.83% (inactive)
CC(=O)NC(Cc1cc(C)ccc1C)C(=O)N1CCN(C(=O)Nc2ccc(C(C)=O)cc2)CC1 (configuration not stated),324,-2.1% (inactive),-26% (inactive),106,-23.1% (inactive),99.8,-0.378 (inactive),-4.4e-05 (inactive),0.00656 (inactive),2.34% (inactive),-13% (inactive)
CCOC(=O)C1CCCN(C(=O)c2ccc(CS(=O)(=O)c3ccc(Br)cc3)o2)C1 (configuration not stated),509,-3% (inactive),-0.5% (inactive),108,-61.3% (inactive),111,-0.422 (inactive),-7.7e-05 (inactive),0.00523 (inactive),4.84% (inactive),25.8% (inactive)
COc1cccc(-n2c(SCC(=O)Nc3cc(C)on3)nc3c([nH]c4ccccc43)c2=O)c1,600,8% (inactive),-10.2% (inactive),89.7,-41% (inactive),118,-0.539 (inactive),-7.7e-06 (inactive),0.00757 (inactive),24% (inactive),28.7% (inactive)
